Test results reported in PubChem BioAssay (NCI).
The panel holds about 83,000 compounds, 20% with a hit somewhere; the sample as a whole holds those more often.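 Method: cells in 96-well plates; compound added at one concentration; 48 h incubation; percent growth measured; values under 10 scored active.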 Unmarked numbers belong to inactive results. Calls of active or inactive are those of the source.

These compounds were tested on SF-295 CNS (assay: NCI-60 one-dose screen, 48 h (100 = growth as untreated, 0 = no growth, -100 = all killed)). Conditions: 10 µM unless noted.
O=C(CSc1nc2ccccc2c(=O)[nH]1)Nc1ccccc1C(=O)O showed a growth of 101%.
In the case of Cn1cc(-c2cc(N)n3nc(-c4c[nH]c5ccccc45)cc3n2)c2ccccc21, the growth is reported as -90.3% (active).
Cc1cccc(/C=C/c2ccc(NC(=S)NCCCCN(C)C)cc2)c1 was tested, and the growth was -95.6% (active).
For Cc1ccc(N=Nc2c(N)nn3c(-c4cc5ccccc5oc4=O)ccnc23)cc1, the growth was 57.4%.
Compound O=C(Nc1nc2ccccc2s1)Nc1ccccc1Cl has a growth of 45%.
COc1ccc(NC(=O)CSc2nnc(-c3ccc(-c4nc5ccc(Cl)cc5[nH]4)cc3)o2)cc1 gave a growth of 43.8%.
In the case of O=C1Nc2cc(-c3ccc(NS(=O)(=O)c4ccc(C(F)(F)F)cc4)cc3)ccc2/C1=C/c1ccc[nH]1, the growth is reported as 17.6%.
With COc1ccc(Nc2nnc(-c3c[nH]c4ccccc34)o2)cc1 the growth was 98%.
With Cn1cc(-c2cc(N)n3nc(-c4c[nH]c5ccc(F)cc45)cc3n2)c2cccnc21 the growth was -93.9% (active).
O=C(NN1C(=O)/C(=C/C=C/c2ccc([N+](=O)[O-])o2)SC1=S)c1ccc([N+](=O)[O-])cc1 was tested, and the growth was -97.5% (active).
CN1C(=O)/C(=C/c2ccco2)S/C1=N/c1nccs1 showed a growth of 102%.
Compound N#C/C(=C/c1ccc([N+](=O)[O-])cc1)c1nnc(NC(=O)c2ccc(-n3c(=O)[nH]c4ccccc4c3=O)cc2)s1 has a growth of 100%.
O=C(CSc1nnc(-c2ccc(-c3nc4ccc(Cl)cc4[nH]3)cc2)o1)Nc1ccccc1 was tested, and the growth was 75.7%.
Compound Cc1cccc(NCC(=O)N2CCN(c3ncnc4c3cnn4-c3ccccc3)CC2)c1 has a growth of 46.6%.
